The values that follow come from ChEMBL document CHEMBL1157539, “Thousands of chemical starting points for antimalarial lead identification” (Nature, 2010).

Residues, ends and D or L forms follow the SMILES beside them. *: point of attachment. Octanoyl = CCCCCCCC(=O)*

The test system of this test is Plasmodium falciparum. The test is described as follows: GSK_TCMDC: Inhibition of Plasmodium falciparum 3D7 in whole red blood cells, using parasite LDH activity as an index of growth. Test compounds present at 2uM. Type of test: functional.
On to `O=S(=O)(Nc1cccc(CCN2CCC(N3CCCCC3)CC2)c1)c1ccc(Oc2ccccc2)nc1`, for which the Inhibition (in general, the drop in the measured response relative to a control, in per cent) was 99%.
Under `Cc1ccccc1Nc1nc(NCc2ccccc2)nc2ccccc12` stands 88%; under `Br.CCCOc1ccc(OCCCON2C(=N)N=C(N)NC2(C)C)cc1`, 96%; under `O=C(Nc1ccc(OC2CCN(Cc3ccsc3)CC2)c(Cl)c1)c1ccc(F)cc1.O=C(O)C(F)(F)F`, 98%.
With `CN1CCC(Oc2ccc(CN3CC[C@H](NC(=O)c4ccc(Cl)c(Cl)c4)C3)c3ccccc23)C1.O=C(O)C(F)(F)F` (stereo not given in full) the figure was 100%.
With `CC(=O)N(Cc1ccc(CC(C)NCCc2cccc(Cl)c2)cc1)Cc1ccc(CC(C)NCCc2cccc(Cl)c2)cc1` (stereo not given) the figure was 100%; with `Cl.Oc1ccc2c(CNCCc3ccccc3)c(O)ccc2c1CNCCc1ccccc1`, 99%.
Turning to `C=CCOc1ccc(-c2c(C)[nH]c(C)c(Br)c2=O)cc1`, the Inhibition was 98%.
Compound `CCOc1ccc2[nH]c(C)cc(=NN=Cc3ccc(Cl)cc3)c2c1` displayed an Inhibition of 100%.
Under `Cc1ccc([N+](=O)[O-])cc1NC(=O)N(CC(O)c1ccccc1)C1CCCCC1` (stereo not given) stands 100%.
Turning to `COc1ccc(CNC(=O)Nc2cc3cc(-c4ccc(CN5CCCC5)cc4)ccc3n3c(C)nnc23)cc1`, the Inhibition is reported as 100%.
The compound `O=C(/C=C/c1ccc(C(F)(F)F)cc1)N1CCc2cc3nccc(N4CCN5CCC[C@H]5C4)c3cc21` registered an Inhibition of 86%.
With `CS(=O)(=O)c1ccc(CCNCc2ccc(-c3ccc(CN(C(=O)C4CC(=O)c5ccccc54)C4CCN(Cc5ccccc5)CC4)cc3)nc2)cc1.O=C(O)C(F)(F)F` (stereo not given), the Inhibition is recorded as 100%.
For `COc1ccc(-c2cccc(NC(=O)c3ccc(C#N)cc3)c2)cc1CNC(C)C.O=C(O)C(F)(F)F`, the Inhibition came out at 100%.
With `CN(C)C(=O)C(CC(=O)NCc1ccccc1Cl)N(C)C.CN(C)C(=O)CC(C(=O)NCc1ccccc1Cl)N(C)C.O` (stereo not given) the figure was 96%; with `Cc1cccc(CNc2nc(C)cc(NCCC(=O)NCCOc3ccccc3)n2)c1.O=C(O)C(F)(F)F`, 98%; with `O=C(Nc1ccc(OC2CCN(Cc3ccccc3)C2)c(Cl)c1)c1ccc(F)cc1.O=C(O)C(F)(F)F` (stereo not given), 90%.
With `CCc1cn2c3c(cc(C(=O)N[C@@H](Cc4ccccc4)[C@H](O)CNC4CCC4)cc13)N(C)S(=O)(=O)CC2` the figure was 98%.
With `Cc1ccc(O)cc1Nc1ccnc2ccc(C(C)(C)C)cc12` the figure was 100%; with `Cn1cncc1C(=O)Nc1cccc(-c2ccc(-c3nc4cc(F)ccc4[nH]3)s2)c1`, 99%.
In turn, `O=C(O)C(F)(F)F.O=S(=O)(NCCN1CCCC1)c1ccc(-c2cccc(CNC3Cc4ccccc4C3)c2)cc1` came in with an Inhibition of 99%.
As to `CCCCCCCC(=O)N[C@@H](Cc1ccccc1)C(=O)N[C@H](C(=O)O)C(C)C` (Octanoyl-Phe-Val-OH), the Inhibition is 89%.
With `O=S(=O)(c1c(Cl)cc(Cl)cc1Cl)N1CCCCC(c2ccc(Cl)cc2)=N1` the figure was 95%; with `CC(C)Cn1cc(C2CCN(CCN3CCC(CNC(=O)c4ccc(NC(=O)c5ccc(Cl)cc5)cc4)CC3)CC2)c2ccccc21`, 100%; with `CCOc1ccc(C(=O)Nc2cc(Br)c3c(c2)CNCC3)cc1C(F)(F)F.Cl`, 98%.
`Cn1cncc1C(=O)Nc1ccc(-c2ccc(-c3nc4cc(C(F)(F)F)ccc4[nH]3)cc2)cc1` came in with an Inhibition of 100%.
With `Brc1cc(CNCCCNc2nc3ccccc3[nH]2)sc1Br.Cl` the figure was 100%; with `CC(C)(C)c1ccc(CN2CCC(CNC(=O)c3cc(-c4ccccc4C(F)(F)F)cs3)C2)cc1.O=C(O)C(F)(F)F` (stereo not given), 92%; with `CN1CCC(C(=O)N(Cc2ccc(-c3ccc(CNCCc4ccc(S(C)(=O)=O)cc4)cn3)cc2)C2CCN(Cc3ccccc3)CC2)CC1.O=C(O)C(F)(F)F`, 100%.
On to `CCCC(C)Nc1nc(C)cc(N[C@@H](CC(C)C)C(=O)Nc2ccc(OC)cc2)n1.O=C(O)C(F)(F)F` (stereo not given in full), for which the Inhibition was 98%.
With `CN1CC(c2ccccc2)c2cc(O)c(CN3CCCCC3)cc2CC1Cc1ccccc1.Cl` (stereo not given) the figure was 99%; with `Oc1c(C(Nc2ccccn2)c2ccc(Cl)cc2Cl)ccc2cccnc12` (stereo not given), 88%.
Under `COc1ccc2nccc([C@@H](O)CN3CCC(NCc4cc5c(F)ccc(F)c5[nH]4)CC3)c2n1.CS(=O)(=O)O` stands 100%.
With `N=C(N)NN=CC(=O)Nc1ccc(Br)cc1.O=S(=O)(O)O` the figure was 100%; with `N#Cc1ccc2[nH]cc(CN3CCC4(CC3)CN(CCNCc3ccccc3)C(=O)CO4)c2c1.O=C(O)C(F)(F)F`, 98%.
Compound `CC(C)(C)c1ccc(CN2CCC(CNC(=O)c3cc(-c4cccc(C(F)(F)F)c4)cs3)C2)cc1.O=C(O)C(F)(F)F` (stereo not given) registered an Inhibition of 100%.
`CN(C)CCCOc1ccc(CN2CC[C@H](NC(=O)c3ccc(Cl)c(Cl)c3)C2)c2ccccc12.O=C(O)C(F)(F)F` returned an Inhibition of 100%.
Under `O=C(Nc1ccc(-c2nc3ccccc3[nH]2)cc1)c1cccc([N+](=O)[O-])c1` stands 100%; under `COc1ccc(Nc2ccnc3cc(Cl)ccc23)cc1OC`, 100%; under `O=C(/C=C/c1ccc(Cl)c(Cl)c1)NCCCCCN1CCCN(C(=O)Nc2ccc([N+](=O)[O-])cc2)CC1`, 97%.
